Source: PubChem BioAssay (NCI)
Compounds without any hit were thinned out: in the full panel of roughly 79,000, 15% have a hit. Values without a mark were called inactive. The source made the active and inactive calls. Rule as the data show it: active = growth inhibition above about 70%; inactive = the rest.

Experiments:
[1] = NCI Yeast Anticancer Drug Screen. Data for the rad50 strain (AID 155);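 also: 0% = growth of vehicle-only cultures of the same strain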; details: S. cerevisiae rad50 strain growth inhibition; at 50.0 µM; stronger effect = higher value
Method in brief: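 Compounds were tested on a yeast strain with an engineered DNA damage repair alteration; the reported value is growth inhibition normalised to vehicle treatment.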

[2] = NCI Yeast Anticancer Drug Screen. Data for the mec2-1 strain (AID 157); details: S. cerevisiae mec2-1 strain, at 50.0 µM, stronger effect = higher value
Method in brief: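 Yeast mec2-1 mutant treated with compound. Readout: growth inhibition vs vehicle controls.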

[3] = NCI Yeast Anticancer Drug Screen. Data for the sgs1 mgt1 strain (AID 161);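 also: 0% = growth of cultures given vehicle only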; details: S. cerevisiae sgs1 mgt1 strain, at 50.0 µM, stronger effect = higher value
Method in brief: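 Mutant yeast exposed to compound; growth scored against vehicle-only wells.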

[4] = NCI Yeast Anticancer Drug Screen. Data for the cln2 rad14 strain (AID 165);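 also: 0% = growth equal to vehicle treated cultures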; details: S. cerevisiae cln2 rad14 strain, at 50.0 µM, stronger effect = higher value
Method in brief: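 cln2 rad14 yeast strain; compound exposure; growth inhibition read vs vehicle controls.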

[5] = NCI Yeast Anticancer Drug Screen. Data for the bub3 strain (AID 167); details: S. cerevisiae bub3 mutant strain, at 50.0 µM, stronger effect = higher value
Method in brief: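 Growth of a checkpoint-deficient yeast mutant is measured after compound exposure. Values represent inhibition relative to vehicle.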

[6] = NCI Yeast Anticancer Drug Screen. Data for the mlh1 rad18 strain (AID 175); details: S. cerevisiae mlh1 rad18 strain growth inhibition; at 50.0 µM; stronger effect = higher value
Method in brief: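 Yeast w/ defined DNA-repair lesions; compound exposure; growth vs vehicle controls → % inhibition.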

Cc1nc2ccccc2c(Br)c1Br
growth inhibition [1]: 14.5% | growth inhibition [2]: 7.35% | growth inhibition [3]: 3.55% | growth inhibition [4]: 11.2% | growth inhibition [5]: -4.05% | growth inhibition [6]: 6.5%

CO/C=C(/C#N)S(=O)(=O)/C(C#N)=C/OC
growth inhibition [1]: 32.5% | growth inhibition [2]: 37.3% | growth inhibition [3]: 34% | growth inhibition [4]: 4.65% | growth inhibition [5]: 24.9% | growth inhibition [6]: 15.9%

Nc1nc(N)c2nn(-c3ccc(C(=O)O)cc3)nc2n1
growth inhibition [1]: -13.6% | growth inhibition [2]: 7.85% | growth inhibition [3]: -5.15% | growth inhibition [4]: -16.9% | growth inhibition [5]: -11.2% | growth inhibition [6]: 6.05%

ON1c2ccccc2-c2ccccc2C1(c1ccccc1)c1ccccc1
growth inhibition [1]: 95.8% (active) | growth inhibition [2]: 96.6% (active) | growth inhibition [3]: 78.7% (active) | growth inhibition [4]: 69.8% | growth inhibition [5]: 71.5% (active) | growth inhibition [6]: 97.3% (active)

BrCCOc1ccccc1
growth inhibition [1]: 19.4% | growth inhibition [2]: 8% | growth inhibition [3]: -28.6% | growth inhibition [4]: -29.5% | growth inhibition [5]: -8.3% | growth inhibition [6]: -25.5%

COc1cc([N+](=O)[O-])ccc1NC(=O)Nc1c(C)n(C)n(-c2ccccc2)c1=O
growth inhibition [1]: -17.1% | growth inhibition [2]: 1.75% | growth inhibition [3]: -8.3% | growth inhibition [4]: 92.6% (active) | growth inhibition [5]: 0.15% | growth inhibition [6]: 6.25%

COc1ccc(N2N=NCC2c2ccccc2[N+](=O)[O-])cc1 (stereo not given)
growth inhibition [1]: -10.6% | growth inhibition [2]: -11.9% | growth inhibition [3]: 14.2% | growth inhibition [4]: -37.4% | growth inhibition [5]: 13.6% | growth inhibition [6]: 20.4%

CCC1CCC(CC)C1OC(C)=O (stereo not given)
growth inhibition [1]: -31.1% | growth inhibition [2]: -27.7% | growth inhibition [3]: -12.3% | growth inhibition [4]: -26.4% | growth inhibition [5]: -28.7% | growth inhibition [6]: -21.6%

CN(C)Cc1cc(C(=O)/C=C/c2c(F)cccc2Cl)cc(CN(C)C)c1O
growth inhibition [1]: 1.7% | growth inhibition [2]: 21.4% | growth inhibition [3]: 2.35% | growth inhibition [4]: 1.05% | growth inhibition [5]: -13.8% | growth inhibition [6]: 7.35%

CSc1ncnc2c1ncn2CCC(=O)O
growth inhibition [1]: -33.9% | growth inhibition [2]: 11.4% | growth inhibition [3]: -42.1% | growth inhibition [4]: 8.8% | growth inhibition [5]: -13.9% | growth inhibition [6]: -19.4%

O=C(Nc1nc(=S)[nH][nH]1)C(=O)C(C(=O)c1ccc2ccccc2c1)C1OC(=O)c2ccccc21 (stereo not given)
growth inhibition [1]: 28.6% | growth inhibition [2]: 23.3% | growth inhibition [3]: -6.5% | growth inhibition [4]: -14.3% | growth inhibition [5]: 3.75% | growth inhibition [6]: 28.8%

CC1(N)CCC(C(C)(C)N)CC1 (stereo not given)
growth inhibition [1]: 28.1% | growth inhibition [2]: -8.75% | growth inhibition [3]: 10.8% | growth inhibition [4]: -30.3% | growth inhibition [5]: 2.35% | growth inhibition [6]: 8.8%

Cc1cc(Cl)ccc1N=NC(=O)NNc1ccc(Cl)cc1C
growth inhibition [1]: 35.2% | growth inhibition [2]: -15.2% | growth inhibition [3]: -7.05% | growth inhibition [4]: -21.9% | growth inhibition [5]: -7.2% | growth inhibition [6]: -19.5%

O=C(O)c1ccccc1Nc1nc2ccccc2o1
growth inhibition [1]: -1.85% | growth inhibition [2]: 2.15% | growth inhibition [3]: -7.05% | growth inhibition [4]: -26.6% | growth inhibition [5]: 15.2% | growth inhibition [6]: 0.25%

CN(C)C1CS(=O)(=O)OC2=C1CCSc1ccccc12 (stereo not given)
growth inhibition [1]: 5.1% | growth inhibition [2]: 12.1% | growth inhibition [3]: 11.4% | growth inhibition [4]: -84.7% | growth inhibition [5]: -5.65% | growth inhibition [6]: 7.6%

CSc1n[nH]c(N)c1C(=O)Nc1ccc(C)cc1
growth inhibition [1]: 19.9% | growth inhibition [2]: 10.8% | growth inhibition [3]: 39.5% | growth inhibition [4]: 22.4% | growth inhibition [5]: 49.2% | growth inhibition [6]: 10.6%

NC(=S)N1CCCC1
growth inhibition [1]: -2.2% | growth inhibition [2]: -22.1% | growth inhibition [3]: 3.05% | growth inhibition [4]: 7% | growth inhibition [5]: 17.6% | growth inhibition [6]: 19.3%

CCCCCCn1cnc2c(=S)nc[nH]c21
growth inhibition [1]: 24.6% | growth inhibition [2]: 8.35% | growth inhibition [3]: 10.8% | growth inhibition [4]: 7.45% | growth inhibition [5]: -0.65% | growth inhibition [6]: 12.8%

Fc1ccc(C2(c3ccc(F)cc3)CCCO2)cc1
growth inhibition [1]: 4.4% | growth inhibition [2]: -22.4% | growth inhibition [3]: -6.15% | growth inhibition [4]: 25.7% | growth inhibition [5]: -4.1% | growth inhibition [6]: 6.2%

CC(=O)OCC1OC(n2cnc(C(N)=S)c2N)C(OC(C)=O)C1OC(C)=O (stereo not given)
growth inhibition [1]: 2.3% | growth inhibition [2]: 15.8% | growth inhibition [3]: 11.4% | growth inhibition [4]: -10.4% | growth inhibition [5]: -2.35% | growth inhibition [6]: 21.2%

CCCCC(C)(CCN)CCCC
growth inhibition [1]: 5.05% | growth inhibition [2]: 1.4% | growth inhibition [3]: -5.05% | growth inhibition [4]: 7.4% | growth inhibition [5]: -3% | growth inhibition [6]: 0.1%

COc1cc(C(=O)N2C[C@H](O)C[C@H]2C(=O)O)cc(OC)c1OC
growth inhibition [1]: -18.4% | growth inhibition [2]: -15.9% | growth inhibition [3]: -32.8% | growth inhibition [4]: -5.75% | growth inhibition [5]: -16.4% | growth inhibition [6]: -9.85%

CNCC(OCCc1ccccc1)c1ccc(O)c(O)c1 (stereo not given)
growth inhibition [1]: 5.85% | growth inhibition [2]: -1.9% | growth inhibition [3]: 36% | growth inhibition [4]: -0.95% | growth inhibition [5]: -12.6% | growth inhibition [6]: 21.4%

CC(=C/c1ccccc1)/C=C1/NC(=S)N(CN2CCCCCC2)C1=O
growth inhibition [1]: 5.15% | growth inhibition [2]: -22.1% | growth inhibition [3]: 19.9% | growth inhibition [4]: -10.2% | growth inhibition [5]: -9.75% | growth inhibition [6]: -14.8%

CC(=O)c1cc([N+](=O)[O-])c(O)cc1O
growth inhibition [1]: 36.1% | growth inhibition [2]: 2.25% | growth inhibition [3]: 18.1% | growth inhibition [4]: -16.8% | growth inhibition [5]: 25.9% | growth inhibition [6]: 41%

CC(C)(Cc1ccccc1)NC1=NCCO1
growth inhibition [1]: -31.9% | growth inhibition [2]: -18.8% | growth inhibition [3]: -17.6% | growth inhibition [4]: -6.2% | growth inhibition [5]: -12.2% | growth inhibition [6]: -2.6%

CCCCSc1nc2ccc([N+](=O)[O-])cc2s1
growth inhibition [1]: 40.6% | growth inhibition [2]: -4.2% | growth inhibition [3]: 37.5% | growth inhibition [4]: 2.1% | growth inhibition [5]: 4.45% | growth inhibition [6]: 12.9%

NCCC(=O)O
growth inhibition [1]: 5.95% | growth inhibition [2]: 14.9% | growth inhibition [3]: -8.25% | growth inhibition [4]: 12.1% | growth inhibition [5]: -13.8% | growth inhibition [6]: 16.9%

COc1ccc(CN2COc3c(ccc4ccccc34)C2)cc1
growth inhibition [1]: 36.1% | growth inhibition [2]: 22.9% | growth inhibition [3]: 31.1% | growth inhibition [4]: 17.4% | growth inhibition [5]: 12.6% | growth inhibition [6]: 30.9%

COc1ccc(/C=C2/C[N+](C)(C)C/C(=C/c3ccc(OC)cc3)C2=O)cc1
growth inhibition [1]: 10.3% | growth inhibition [2]: 11.8% | growth inhibition [3]: -7.15% | growth inhibition [4]: 6.15% | growth inhibition [5]: 16.4% | growth inhibition [6]: -2.25%

CCCN=C(NC(=O)c1ccc(Cl)cc1)SC
growth inhibition [1]: -16.3% | growth inhibition [2]: -41.5% | growth inhibition [3]: -6.05% | growth inhibition [4]: -6.7% | growth inhibition [5]: 8.05% | growth inhibition [6]: -46.4%

O=C1C=C(NCCc2ccccc2)c2ccccc2C1=O
growth inhibition [1]: 38.5% | growth inhibition [2]: -8.6% | growth inhibition [3]: 16.6% | growth inhibition [4]: 9.15% | growth inhibition [5]: 40.4% | growth inhibition [6]: -5.1%

CC(/C=N/N(C)C1=NCCCN1)=N/N(C)C1=NCCCN1
growth inhibition [1]: 14.3% | growth inhibition [2]: 1.6% | growth inhibition [3]: -7.35% | growth inhibition [4]: -35.6% | growth inhibition [5]: -2.55% | growth inhibition [6]: 11.2%

C(=C\c1cccc2ccccc12)/c1ccc(-c2ccccc2)cc1
growth inhibition [1]: -5.9% | growth inhibition [2]: -45% | growth inhibition [3]: -0.75% | growth inhibition [4]: 12.1% | growth inhibition [5]: -3.45% | growth inhibition [6]: 5.75%

Cc1ccccc1NC(=O)CN1CCCC(C)C1 (stereo not given)
growth inhibition [1]: 10.7% | growth inhibition [2]: -34.8% | growth inhibition [3]: 0.9% | growth inhibition [4]: 11.3% | growth inhibition [5]: -16.2% | growth inhibition [6]: 5.45%

Cc1cccc(NC(=O)c2cccc([N+](=O)[O-])c2C(=O)O)c1C
growth inhibition [1]: 4.8% | growth inhibition [2]: 11.9% | growth inhibition [3]: 3.75% | growth inhibition [4]: -7.15% | growth inhibition [5]: 25.6% | growth inhibition [6]: 10.8%

O=C(Nc1ccccc1O)C(O)C(O)C(O)C(O)CO (stereo not given)
growth inhibition [1]: 35% | growth inhibition [2]: 30.7% | growth inhibition [3]: 38.8% | growth inhibition [4]: 23.2% | growth inhibition [5]: 52.1% | growth inhibition [6]: 58.8%

C=COC(=O)C(Cc1ccccc1)NC(=O)OCc1ccccc1 (stereo not given)
growth inhibition [1]: -5.2% | growth inhibition [2]: 10.8% | growth inhibition [3]: -23.2% | growth inhibition [4]: 10.6% | growth inhibition [5]: -7.65% | growth inhibition [6]: 6.9%

O=C1C(=Cc2ccccc2)C(=O)c2ccccc21
growth inhibition [1]: 2.55% | growth inhibition [2]: 25.6% | growth inhibition [3]: 8.65% | growth inhibition [4]: -17.6% | growth inhibition [5]: 24.7% | growth inhibition [6]: 9.3%

Nc1ccnc(SCCCCc2ccccc2)n1
growth inhibition [1]: 15.6% | growth inhibition [2]: 64.4% | growth inhibition [3]: 59% | growth inhibition [4]: -6.15% | growth inhibition [5]: 74% (active) | growth inhibition [6]: 64%
